We go through 24 molecules from PubChem BioAssay AID652054 (National Center for Advancing Translational Sciences (NCATS), 2013).

In all, about 360,000 compounds went through this assay and about 9,100 (2.5%) were called active. Not shown: some 4% with an inconclusive outcome. The sample holds actives, similar compounds and a random draw of the others, so the mix is not that of the screen. Rule as the data show it: active = max response below about -50%; inconclusive = no clear call, values can overlap the other calls; inactive = above that.
% is scaled to controls: 0 for no effect and ±100 for the full control effect.

Sequence of D(3) dopamine receptor (Homo sapiens) (P35462 whole entry, looked up): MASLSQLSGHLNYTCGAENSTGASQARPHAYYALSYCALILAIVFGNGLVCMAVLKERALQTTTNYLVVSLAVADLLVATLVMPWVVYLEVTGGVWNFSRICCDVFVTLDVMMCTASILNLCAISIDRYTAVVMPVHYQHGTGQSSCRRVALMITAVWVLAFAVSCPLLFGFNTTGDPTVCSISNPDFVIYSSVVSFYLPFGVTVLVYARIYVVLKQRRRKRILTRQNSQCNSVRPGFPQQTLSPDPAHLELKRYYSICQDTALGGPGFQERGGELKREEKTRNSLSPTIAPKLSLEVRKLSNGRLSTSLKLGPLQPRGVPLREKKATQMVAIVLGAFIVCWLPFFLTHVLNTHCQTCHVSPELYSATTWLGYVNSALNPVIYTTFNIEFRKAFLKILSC

The target of this assay is D(3) dopamine receptor (Homo sapiens) (UniProt P35462). Nature of the assay: qHTS of D3 Dopamine Receptor Antagonist: qHTS. Particulars: D3R cells, DiscoveRx beta-arrestin luminescence, antagonist mode; stronger effect = lower value. The method, boiled down:
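Cells expressing the human receptor were seeded at 1500 cells/well, incubated overnight at 37 degrees C in 5% CO2, then exposed to library compounds with dopamine controls for 90 minutes at 37 degrees C before luminescent detection.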
Background: qHTS replaces the single test concentration by a dilution series.
For `Cc1ccc(CN2CCN(Cc3ccc(OCCO)cc3)CC2CCO)o1` (centres undefined), the max response, negative = inhibition is 4.23% (inactive). In the case of `Oc1ccccc1CN1CCN(C(c2ccccc2)c2ccccc2)CC1` it was -76.9% (active); in that of `COCCNC(=O)C1(C)CCCN(Cc2cccc(F)c2)C1` (centres undefined), -6.58% (inactive).

Take `CCC1CCCCN1C(=S)NC(=O)c1ccco1` (centres undefined): the max response, negative = inhibition was -122% (active). In the case of `CCOC(=O)C1CCCN(C(=O)/C=C/c2ccc(OC)cc2)C1` (centres undefined) it was -24.9% (inactive); in that of `CCC(C)(C)n1nnnc1C(c1cccs1)N1CCN(c2nc3ccccc3s2)CC1` (centres undefined), -16.1% (inactive); in that of `C[C@H]1CN([C@@H](C)CO)C(=O)CCCn2cc(nn2)CO[C@@H]1CN(C)S(=O)(=O)c1cccc(C#N)c1`, 14.4% (inactive). In the case of `COc1cc(Cn2c3ccc(NC(=O)CC(C)c4ccccc4)cc3c(=O)n2C)ccc1F` (centres undefined) it was 0% (inactive); in that of `C=CCn1c2c(c3ccccc31)CCC2`, -10.5% (inactive). In the case of `Cc1cc2cc3n(c2nn1)N=C(Cl)CC3` it was 10.6% (inactive); in that of `c1ccc2cc(OCCN3CCCC3)ccc2c1`, -61.2% (active). Consider `CCOc1ccc(S(=O)(=O)NCCC(=O)NCC2CCCO2)cc1` (centres undefined), for which the max response, negative = inhibition was 20.2% (inactive). Turning to `Cc1ccc(CN2CC(N3CCC(Cc4ccccc4)CC3)CS2(=O)=O)cc1` (centres undefined), the max response, negative = inhibition is 6.13% (inactive). As for `CCOC(=O)N1C(=O)C[C@](Sc2ccc(C)cc2)(C(=O)OC)[C@H]1c1ccccc1`, the figure is 28.6% (inactive); as for `CC(C)Cc1nc(N2CCOCC2)c(C#N)c2c1CCC2`, 36.7% (inactive); as for `O=C(CN1CCN(S(=O)(=O)c2ccc(Br)cc2)CC1)Nc1ccccc1C(=O)c1ccccc1`, -71.6% (active). As for `Cc1cc(C)n(-c2nnc(N3CCN(c4ccccc4)CC3)nn2)n1`, the figure is -8.33% (inactive). In the case of `CC(C)C[C@H]1CNC(=O)C(=O)N1C[C@H]1CCCN1C[C@H](Cc1ccc(O)cc1)N1C[C@H](CC(C)C)N(CC2CCCCCC2)C(=O)C1=O` it was 30.9% (inactive); in that of `O=C(Nc1cc(S(=O)(=O)N2CCOCC2)ccc1Cl)c1cc(=O)c2ccccc2o1`, 17% (inactive).

As for `O=C(Nc1ccc(F)c([N+](=O)[O-])c1)C1CC(=O)N(Cc2ccccc2)C1` (centres undefined), the max response, negative = inhibition is 16.3% (inactive). As for `N#Cc1cccc(NC(=O)COC(=O)c2ccccc2C(=O)c2ccc(Cl)c([N+](=O)[O-])c2)c1`, the figure is -50.7% (active); as for `C[C@@H]1CCCCO[C@H](CN(C)Cc2ccccc2)[C@@H](C)CN([C@H](C)CO)C(=O)c2cc(NS(=O)(=O)c3ccc(Cl)cc3)ccc2O1`, -0.783% (inactive); as for `CCn1c(SCC(=O)NCC2CCCO2)nc2ccccc21` (centres undefined), 1.46% (inactive). In the case of `CCOCCCNCc1cc(Br)ccc1OCC` it was 4.27% (inactive).
